Results taken from PubChem BioAssay (Tox21).
More than one record can exist for a structure, and the calls need not agree. Active and inactive are the calls of the source. A call without a number means that no potency is given here. Calls come from the whole dose curve; as a rule, active = well fitted activation curve with a large enough effect in the repeat runs; inconclusive = weak or mixed curves; inactive = flat fitted curve, though single readings scatter.
Potency is the fitted concentration of half-maximal effect.

Test: Caspase-3/7 induction in CHO-K1 cells by small molecules, qHTS assay (AID 1346980); note: nearly all actives have a fitted effect of over 15% in size
Conditions: CHO-K1 caspase-3/7 induction, Caspase-Glo luminescence, 17 h; series mostly up to 92.4 µM
Description: National Center for Advancing Translational Sciences [NCATS]
NIH Chemical Genomics Center [NCGC]
U.S. Environmental Protection Agency [EPA]
National Institutes of Environmental Health Sciences [NIEHS]
National Toxicology Program [NTP]
Apoptosis is a process of programmed cell death and plays a central role in the development of multicellular organisms. It is a highly regulated process and induces cell death by activating caspases, which are the members of cysteine aspartic acid-specific protease (caspase) family. Caspases involved in apoptosis are classified by their mechanism of action as initiator caspases (caspase-2, -8, -9 and -10) and executioner caspases (caspase-3, -6, and -7). Inhibition of apoptosis results in number of cancers, autoimmune diseases, inflammatory diseases and viral infection. To identify small molecule compounds that induce apoptosis, a homogeneous, luminescent Caspase-Glo 3/7 assay was used. Wild type CHO-K1 cells were used to screen Tox21 libraries for identifying caspase-3/7 activity inducers.
CHO-K1 cells were dispensed at 1,500 per well in 5uL of culture medium into white solid bottom 1536-well plates (Corning Life Sciences, Corning, NY) using a Multidrop Combi (Thermo Scientific, Waltham, MA) dispenser. The assay plates were incubated at 37 C and 5% CO2 for 5hr, and then 23nL of compounds dissolved in DMSO and positive control were transferred using a Pintool station (Wako, San Diego, CA). The assay plates were incubated at 37C and 5% CO2 for 17hr. For caspase-3/7 activity read, 4uL of Caspase-Glo 3/7 reagent (Promega Corporation, Madison, WI) was added to each well of the assay plates using Flying Reagent Dispenser (FRD, Aurora Discovery, San Diego, CA) and incubated the assay plates at room temperature for 30min. The luminescence signal was quantified using a ViewLux plate reader (Perkin Elmer, Shelton, CT).
For `N#CC(Br)Br`, the Potency was “inactive”. For `O=S(=O)(Oc1ccc(Cl)cc1)c1ccc(Cl)cc1`, the Potency was “inactive”. With `Nc1cccnc1` the Potency was “inactive”. With `O=[N+]([O-])c1ccc(O)c([N+](=O)[O-])c1` the Potency was “inactive”. In the case of `O=C(CCl)c1ccccc1`, the Potency is reported as “inactive”. For `COc1ccc(C(CN(C)C)C2(O)CCCCC2)cc1` (stereo not given), the Potency was “inactive”. With `O=Cc1ccco1` the Potency was “inactive”. In the case of `C=CCc1ccc2c(c1)OCO2`, the Potency is reported as “inactive”. For `CC(C)c1ccc(CO)cc1`, the Potency was “inactive”. With `O=C(O)C(F)(F)C(F)(F)C(F)(F)C(F)(F)C(F)(F)C(F)(F)C(F)(F)F` the Potency was “inactive”. For `CCC(CC)Nc1c([N+](=O)[O-])cc(C)c(C)c1[N+](=O)[O-]`, the Potency was “inactive”. With `CCN(CC)N=O` the Potency was “inactive”. With `c1cc(OCC2CO2)ccc1Cc1ccc(OCC2CO2)cc1` (stereo not given) the Potency was “inactive”. With `O=[N+]([O-])c1c(Cl)c(Cl)c(Cl)c(Cl)c1Cl` the Potency was “inactive”. With `CCC(=O)O[C@H]1CC[C@H]2[C@@H]3CCC4=CC(=O)CC[C@]4(C)[C@H]3CC[C@]12C` the Potency was “inactive”. In the case of `NNC(=S)NN`, the Potency is reported as 56 µM (active) and inactive. In the case of `CCCCCCOC(=O)c1ccccc1C(=O)OCCCCCC`, the Potency is reported as “inactive”. For `N#Cc1cc(Br)c(O)c(Br)c1`, the Potency was “inactive”. With `CC(O)CCO` (stereo not given) the Potency was “inactive”. For `CCC(C)(c1ccc(O)cc1)c1ccc(O)cc1`, the Potency was “inactive”. With `C#CCOS(=O)OC1CCCCC1Oc1ccc(C(C)(C)C)cc1` (stereo not given) the Potency was “inactive”. In the case of `O=c1oc2ccccc2c(O)c1C(CC(O)c1ccc(-c2ccc(Br)cc2)cc1)c1ccccc1` (stereo not given), the Potency is reported as “inactive”. With `O=C1C=CC(=O)C=C1` the Potency was “inactive”. With `Nc1ccc(-c2ccccc2)cc1` the Potency was “inactive”. With `CCCCCCCCC(=O)NCc1ccc(O)c(OC)c1` the Potency was “inactive”. In the case of `COC(=O)c1sccc1S(=O)(=O)NC(=O)Nc1nc(C)nc(OC)n1`, the Potency is reported as “inactive”. For `Brc1ccc(Oc2cc(Br)c(Br)cc2Br)c(Br)c1`, the Potency was “inactive”. In the case of `CC(C)(OOC(C)(C)c1ccccc1)c1ccccc1`, the Potency is reported as “inactive”. With `c1nc[nH]n1` the Potency was “inactive”. With `CC(C)NC(C)C` the Potency was “inactive”. For `Cc1ccc(OP(=O)(Oc2ccc(C)cc2)Oc2ccc(C)cc2)cc1`, the Potency was “inactive”. With `CCCCNC(=O)n1c(NC(=O)OC)nc2ccccc21` the Potency was “inactive”. For `NCc1cccnc1`, the Potency was “inactive”. For `C#C[C@]1(O)CC[C@H]2[C@@H]3CCC4=CC(=O)CC[C@]4(C)[C@H]3CC[C@@]21C`, the Potency was “inactive”. For `CCOC(=S)S`, the Potency was 61.1 µM (active). With `O=C(NC(=O)c1c(F)cccc1F)Nc1ccc(Cl)cc1` the Potency was “inactive”. With `CCOC(=O)C(C)OC(=O)c1cc(Oc2ccc(C(F)(F)F)cc2Cl)ccc1[N+](=O)[O-]` (stereo not given) the Potency was “inactive”. In the case of `CCCCC(CC)COC(=O)c1ccc(C(=O)OCC(CC)CCCC)c(C(=O)OCC(CC)CCCC)c1` (stereo not given), the Potency is reported as “inactive”. With `CCc1cccc(CC)c1N(COC)C(=O)CCl` the Potency was “inactive”. For `CNC(=O)N(C)c1nnc(C(C)(C)C)s1`, the Potency was “inactive”.
